Measurements from PubChem BioAssay (EPA / NIEHS).
The source made the active and inactive calls. Rule for the calls: active = hit-call score of the fitted dose curve at least 0.9, where 1 is the maximum; inactive = score below 0.9.

Each molecule was assayed on Alkaline Phosphatase, Placental (ALPP) gene, ALPP (gene 250) (assay: LTEA_HepaRG_ALPP: Life Technologies and Expression Analysis (LTEA) Assay for Alkaline Phosphatase, Placental (ALPP) gene using HepaRG (AID 2283468;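 for AC50: ALPP transcript by TaqMan qRT-PCR normalized to ACTB GAPDH and POLR2A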)). Conditions: mRNA level, 48 h; actives raise or lower the signal.
Procedure: LTEA_HepaRG is a cell based, multiplexed-readout assay that uses HepaRG, a human liver cell line, with measurements taken at 48 hours after chemical dosing on a 96-well plate.LTEA_HepaRG_ALPP is one of 102 assay component(s) measured in the LTEA HepaRG cell culture assay. It is a marker of Cell proliferation, survival, death.Data from the assay component LTEA_HepaRG_ALPP was analyzed into 1 endpoint. This assay endpoint, LTEA_HepaRG_ALPP, was analyzed with bidirectional fitting relative to DMSO as the negative control and baseline of activity. Using a type of inducible reporter, measures of mRNA induction for gain or loss-of-signal activity can be used to understand regulation of transcription factor activity. To generalize the intended target to other relatable targets, this assay endpoint is annotated to the phosphatase intended target family, where the subfamily is Cell proliferation, survival, death.
A total of 1060 chemcials from the ToxCast library were tested in eight-point concentration-response experiments. Cell culture and cytotoxicity assays were conducted at Thermo Fisher Scientific's Custom Services facility (Madison, WI). A single lot of human HepaRG cells (Thermo Fisher Scientific, Frederick, MD) was used for the cell culture experiments. 96-well format collagen type I coated plates of human HepaRG cells were prepared using established methods. Briefly, cryopreserved HepaRG cells were thawed, plated at a density of approximately 100,000 cells/well in HepaRG Thaw, Plate, and General Purpose media (HPRG770, Thermo Fisher Scientific), and incubated for 48 hours. 0.5% DMSO was selected as vehicle control to balance the requisite need of DMSO in HepaRG cultures to maintain differentiation (for example, baseline metabolism, proportions of hepatocytes vs. cholangiocytes), while enabling further hepatic receptor pathway activation (for example, PXR and CAR) in response to chemical exposure. 48 hours after plating, the culture medium was replaced with HepaRG Serum-Free Incudtion Media. Cells were exposed to each test chemical in duplicate and maintained in CO2 incubators for another 48 hours. Chemical plates were thawed to room temperature and 200x concentrations of treatment groups were prepared. 8-point conentration-reponse curves were made with the highest exposure at 100 uM, followed by half-log dilutions, all in 0.5% DMSO. Each test plate contained variouse controls, induction positive controls (1mM phenobarbital), cytotoxicity positive controls ([…] aflatoxin B1), vehicle controls (0.5% DMSO), and total lysis controls (0.5% DMSO). Cell morphology images were taken using an Essen IncuCyte FLR automated microscope, with six 96-well plates imaged in about 24 minutes. Images were captured and exported and JPEG files. Spent culture media was transfered to black-well plates for the LDH assay, and remaining media was sorted at -80 C for later use. Cells were treated with RLT buffer and frozen until shipped for gene expression analysis. Total RNA was isolated from the cell suspension in 75 uL of Buffer RLT (Qiagen, Germantown, MD 20874) by Quintiles/Expression Analysis (Durham, NC) using a custom isolation procedure. Total RNA from each plate well was transferred to a preamplification plate. Fluidigm's 96.96 Dynamic ArrayTM (Fluidigm, Amsterdam, the Netherlands) technology was used for gene expression analyses by quantitative reverse transcription polymerase chain reaction (qRT-PCR, performed by Quintiles/Expression Analysis, Durham, NC)89. Standard TaqManTM Assays (Applied Biosystems/ThermoFisher Scientific, Foster City, CA) were used to assess the expression of 93 genes selected based on their selectivity and sensitivity to important hepatic receptors known to be modulated by environmental chemicals; importance in human hepatocyte functionality; and hepatotoxicity. […]

Row | SMILES | outcome | AC50
1 | CCCCCCCCCCCCCCC | inactive | –
2 | CN(C)CCOC(c1ccccc1)c1ccccc1 | inactive | –
3 | CCC(C)c1ccccc1O (stereo unspecified) | inactive | –
4 | CCCCC(CC)C(=O)O (stereo unspecified) | inactive | –
5 | CCCCCCCCCCCCOS(=O)(=O)O | inactive | –
6 | CCCCC=O | inactive | –
7 | OCC(CO)(CBr)CBr | inactive | –
8 | Cc1[nH]nc2c1N=C(c1ccccc1Cl)c1cc([N+](=O)[O-])ccc1N2 | – | 1.59 µM (active)
9 | CC(=O)Nc1ccc(O)cc1 | inactive | –
10 | CN(Cc1cnc2nc(N)nc(N)c2n1)c1ccc(C(=O)N[C@@H](CCC(=O)O)C(=O)O)cc1 | inactive | –
11 | CS(=O)(=O)c1ccc([C@@H](CC2CCCC2)C(=O)Nc2cnccn2)cc1Cl | – | 81.2 µM (active)
12 | O=C(CCCN1CCC(O)(c2ccc(Cl)cc2)CC1)c1ccc(F)cc1 | – | 36 µM (active)
13 | O=C1NS(=O)(=O)c2ccccc21 | inactive | –
14 | N=C(N)c1ccc(OCCCCCOc2ccc(C(=N)N)cc2)cc1 | inactive | –
15 | O=C(c1ccccc1)c1ccccc1 | inactive | –
16 | CCCCc1oc2ccccc2c1C(=O)c1cc(I)c(OCCN(CC)CC)c(I)c1 | – | 22.8 µM (active)
